Unmarked numbers belong to inactive results. Some of the results follow. The source made the active and inactive calls.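 The calls were made as follows, unless noted: active = inhibition above the primary screen's cutoff, its mean inhibition plus 3 SD (cut at about 35% in these data); inactive = the rest.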
Tests used:
[1] = target: Protein phosphatase methylesterase 1 (Homo sapiens) (UniProt Q9Y570); test: human PME-1 methylesterase inhibition confirmation – biochemical, fluorescence polarization, FP-Rh probe, triplicate (AID 2171;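 active = inhibition above the hit cutoff set in the earlier primary screen, cut at about 27% in these data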;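 also: 0% = enzyme with DMSO and 100% = wells lacking PME-1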); details: recombinant PME-1, FP-Rh probe fluorescence polarization; at 5.9 µM; stronger effect = higher value
[2] = StAR promoter reporter inhibitors, counter-screen for LRH-1 inverse agonist project, cell-based, luminescence, high throughput (AID 651611; in the data active = inhibition above about 28%); details: StAR promoter luciferase reporter counterscreen, at 3.6 µM, stronger effect = higher value
[3] = target: Nuclear receptor subfamily 5 group A member 2 (Homo sapiens) (UniProt O00482); test: NR5A2 activity suppression in reporter cells – cell-based, luminescence, confirmation (AID 651613; in the data active = inhibition above about 42%;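 also: HEK293T cells co-transfected with LRH-1 and StAR promoter luciferase reporter; 0% = vehicle wells and 100% = parental cells lacking receptor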); details: cell-based LRH-1 luciferase reporter, inverse agonism; at 3.6 µM; stronger effect = higher value
Chain of Nuclear receptor subfamily 5 group A member 2 (Homo sapiens) (O00482 whole entry, looked up): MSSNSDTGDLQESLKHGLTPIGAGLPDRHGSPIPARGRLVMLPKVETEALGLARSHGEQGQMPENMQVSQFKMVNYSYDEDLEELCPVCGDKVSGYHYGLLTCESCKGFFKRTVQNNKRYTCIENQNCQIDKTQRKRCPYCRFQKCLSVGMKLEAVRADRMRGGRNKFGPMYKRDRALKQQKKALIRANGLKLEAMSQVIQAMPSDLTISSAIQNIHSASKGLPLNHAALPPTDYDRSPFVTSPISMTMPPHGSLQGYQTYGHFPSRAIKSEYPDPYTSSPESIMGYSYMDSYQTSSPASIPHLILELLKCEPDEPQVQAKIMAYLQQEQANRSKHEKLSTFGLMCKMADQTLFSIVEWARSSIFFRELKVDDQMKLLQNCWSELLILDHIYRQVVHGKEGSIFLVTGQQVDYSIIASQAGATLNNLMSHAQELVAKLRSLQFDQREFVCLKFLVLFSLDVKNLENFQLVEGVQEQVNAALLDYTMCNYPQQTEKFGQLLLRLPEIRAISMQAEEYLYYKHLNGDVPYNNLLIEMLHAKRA

[4] = target: Steroidogenic factor 1 (Homo sapiens) (UniProt Q13285); test: inverse agonism at SF1 nuclear receptor – cell-based, luminescence, high throughput, counter-screen for LRH-1 inverse agonist project (AID 651614; in the data active = inhibition above about 44%;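 also: cells cotransfected with StAR promoter reporter and SF1 expression vector; 0% = vehicle on cells with receptor and 100% = vehicle on cells lacking receptor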); details: cell-based SF1 luciferase reporter, at 3.6 µM, stronger effect = higher value
Chain of Steroidogenic factor 1 (Homo sapiens) (Q13285 whole entry, looked up, the tested form may be a part): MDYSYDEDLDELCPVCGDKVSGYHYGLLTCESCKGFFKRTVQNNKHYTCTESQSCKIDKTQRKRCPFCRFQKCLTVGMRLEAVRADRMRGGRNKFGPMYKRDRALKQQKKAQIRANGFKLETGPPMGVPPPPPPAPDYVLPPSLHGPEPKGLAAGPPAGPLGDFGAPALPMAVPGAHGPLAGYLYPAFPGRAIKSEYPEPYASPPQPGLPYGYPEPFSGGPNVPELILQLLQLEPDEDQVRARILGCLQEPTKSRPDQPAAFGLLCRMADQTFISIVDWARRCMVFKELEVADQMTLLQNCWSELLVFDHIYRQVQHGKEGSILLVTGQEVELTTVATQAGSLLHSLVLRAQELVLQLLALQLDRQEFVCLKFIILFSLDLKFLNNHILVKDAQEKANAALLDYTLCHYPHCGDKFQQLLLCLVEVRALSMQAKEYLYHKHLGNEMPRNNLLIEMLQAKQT

[5] = compounds suppressing VP16-driven luciferase signal – cell-based, luminescence, high throughput, counter-screen for LRH-1 inverse agonist project (AID 651615; in the data active = inhibition above about 33%); details: Gal4-VP16 luciferase reporter cells, at 3.6 µM, stronger effect = higher value
[6] = target: Glutathione S-transferase omega-1 (Homo sapiens) (UniProt P78417); test: recombinant GSTO1 blockers, retest – biochemical, fluorescence polarization, triplicate, counter-screen for RBBP9 inhibitor project, confirmation (AID 2176); details: recombinant GSTO1, probe fluorescence polarization; at 5.96 µM; stronger effect = higher value;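 also: loss of polarization as inhibitors block binding of rhodamine sulfonate ester activity probe; 0% = GSTO1 with DMSO and 100% = wells lacking GSTO1 enzyme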
Chain of Glutathione S-transferase omega-1 (Homo sapiens) (P78417 whole entry, looked up): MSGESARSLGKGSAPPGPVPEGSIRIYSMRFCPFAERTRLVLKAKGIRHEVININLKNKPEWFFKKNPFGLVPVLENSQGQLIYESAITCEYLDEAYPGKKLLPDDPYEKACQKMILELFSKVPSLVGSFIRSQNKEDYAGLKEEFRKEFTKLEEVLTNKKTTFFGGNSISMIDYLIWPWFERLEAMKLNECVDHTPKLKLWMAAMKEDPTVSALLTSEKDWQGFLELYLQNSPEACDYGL

[7] = reduced OD of T4-infected AddAB+ E. coli – absorbance, E. coli V3065, T4 phage, triplicate, AddAB inhibitor project, confirmation (AID 488942;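 active = mean inhibition above a set limit taken from the earlier primary screen, cut at about 13% in these data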;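 also: higher means less bacterial growth since AddAB block lets phage replicate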); details: E. coli V3065 expressing H. pylori AddAB, at 11.9 µM, stronger effect = higher value, T4 phage with gene 2 nonsense mutations
[8] = reduced OD of phage-infected RecBCD+ V66 E. coli – absorbance, mutant T4 phage, counter-screen for AddAB inhibitor project (AID 488955;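 active = mean inhibition above the mean of solvent-only control wells plus 3 SD, cut at about 4% in these data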;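 also: optical density read after an 18 h incubation at 37 °C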); details: OD growth, at 11.9 µM, stronger effect = higher value
[9] = bacterial growth inhibitors – absorbance, counter-screen for AddAB inhibitor project, confirmation (AID 488956; in the data active = inhibition above about 25%); details: bacterial viability, absorbance (AddAB counterscreen); at 11.9 µM; stronger effect = higher value
[10] = target: Protein-arginine deiminase type-4 (Homo sapiens) (UniProt Q9UM07); test: protein arginine deiminase 4 blockade, retest – biochemical, fluorescence polarization, confirmation (AID 488796;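 active = mean inhibition across replicates above the hit cutoff set by the earlier primary screen, cut at about 15% in these data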;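 also: inhibitors block active-site labeling by the probe so polarization falls; 0% = PAD4 with probe and DMSO and 100% = probe without PAD4 enzyme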); details: recombinant PAD4, RCA probe fluorescence polarization; at 6.36 µM; stronger effect = higher value
Chain of Protein-arginine deiminase type-4 (Homo sapiens) (Q9UM07 whole entry, looked up): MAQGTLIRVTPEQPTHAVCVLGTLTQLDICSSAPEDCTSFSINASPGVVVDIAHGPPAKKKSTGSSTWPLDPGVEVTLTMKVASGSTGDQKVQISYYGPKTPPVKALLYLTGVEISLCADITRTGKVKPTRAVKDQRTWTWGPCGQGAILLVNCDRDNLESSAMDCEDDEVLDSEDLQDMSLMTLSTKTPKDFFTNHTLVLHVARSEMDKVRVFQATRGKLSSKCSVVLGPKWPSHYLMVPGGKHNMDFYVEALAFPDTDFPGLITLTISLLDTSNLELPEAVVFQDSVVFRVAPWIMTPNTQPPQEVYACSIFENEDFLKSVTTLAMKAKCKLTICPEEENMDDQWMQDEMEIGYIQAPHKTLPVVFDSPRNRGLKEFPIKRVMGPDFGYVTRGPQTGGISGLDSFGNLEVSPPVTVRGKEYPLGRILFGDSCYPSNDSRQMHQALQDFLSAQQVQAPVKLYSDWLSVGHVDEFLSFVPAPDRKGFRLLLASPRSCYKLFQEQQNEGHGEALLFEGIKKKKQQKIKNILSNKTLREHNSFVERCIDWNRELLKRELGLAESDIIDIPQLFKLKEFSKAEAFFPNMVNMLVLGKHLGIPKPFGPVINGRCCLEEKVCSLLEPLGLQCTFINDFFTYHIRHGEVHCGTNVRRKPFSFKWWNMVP

[11] = target: Platelet-activating factor acetylhydrolase IB subunit alpha1 (Homo sapiens) (UniProt Q15102); test: inhibition of PAF acetylhydrolase 1B subunit 3 – biochemical, fluorescence polarization, human, confirmation (AID 493032;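 active = average inhibition over triplicate runs above the hit cutoff set in the earlier primary screen, cut at about 25% in these data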;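 also: 0% = enzyme with DMSO and 100% = wells lacking PAFAH1B3 protein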); details: recombinant PAFAH1B3, FP-Rh activity-based probe, at 3.39 µM, stronger effect = higher value
Chain of Platelet-activating factor acetylhydrolase IB subunit alpha1 (Homo sapiens) (Q15102 whole entry, looked up): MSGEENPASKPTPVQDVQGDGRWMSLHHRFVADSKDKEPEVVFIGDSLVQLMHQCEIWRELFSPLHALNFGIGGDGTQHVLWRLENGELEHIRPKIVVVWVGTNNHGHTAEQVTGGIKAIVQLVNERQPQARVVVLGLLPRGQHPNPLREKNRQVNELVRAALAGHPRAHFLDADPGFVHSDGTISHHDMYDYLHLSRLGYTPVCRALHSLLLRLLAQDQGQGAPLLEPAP

[12] = target: Insulin-degrading enzyme (Homo sapiens) (UniProt P14735); test: cellular IDE Abeta-cleavage inhibition – fluorescence polarization, HEK cells, FAbetaB substrate, confirmation (AID 435028;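 active = mean inhibition across triplicate wells above the cutoff set by the earlier primary insulin-degrading enzyme screen, cut at about 16% in these data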;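 also: 0% = DMSO wells and 100% = 60 µM reference IDE inhibitor Ii1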); details: at 5.59 µM, stronger effect = higher value
Chain of Insulin-degrading enzyme (Homo sapiens) (P14735 whole entry, looked up): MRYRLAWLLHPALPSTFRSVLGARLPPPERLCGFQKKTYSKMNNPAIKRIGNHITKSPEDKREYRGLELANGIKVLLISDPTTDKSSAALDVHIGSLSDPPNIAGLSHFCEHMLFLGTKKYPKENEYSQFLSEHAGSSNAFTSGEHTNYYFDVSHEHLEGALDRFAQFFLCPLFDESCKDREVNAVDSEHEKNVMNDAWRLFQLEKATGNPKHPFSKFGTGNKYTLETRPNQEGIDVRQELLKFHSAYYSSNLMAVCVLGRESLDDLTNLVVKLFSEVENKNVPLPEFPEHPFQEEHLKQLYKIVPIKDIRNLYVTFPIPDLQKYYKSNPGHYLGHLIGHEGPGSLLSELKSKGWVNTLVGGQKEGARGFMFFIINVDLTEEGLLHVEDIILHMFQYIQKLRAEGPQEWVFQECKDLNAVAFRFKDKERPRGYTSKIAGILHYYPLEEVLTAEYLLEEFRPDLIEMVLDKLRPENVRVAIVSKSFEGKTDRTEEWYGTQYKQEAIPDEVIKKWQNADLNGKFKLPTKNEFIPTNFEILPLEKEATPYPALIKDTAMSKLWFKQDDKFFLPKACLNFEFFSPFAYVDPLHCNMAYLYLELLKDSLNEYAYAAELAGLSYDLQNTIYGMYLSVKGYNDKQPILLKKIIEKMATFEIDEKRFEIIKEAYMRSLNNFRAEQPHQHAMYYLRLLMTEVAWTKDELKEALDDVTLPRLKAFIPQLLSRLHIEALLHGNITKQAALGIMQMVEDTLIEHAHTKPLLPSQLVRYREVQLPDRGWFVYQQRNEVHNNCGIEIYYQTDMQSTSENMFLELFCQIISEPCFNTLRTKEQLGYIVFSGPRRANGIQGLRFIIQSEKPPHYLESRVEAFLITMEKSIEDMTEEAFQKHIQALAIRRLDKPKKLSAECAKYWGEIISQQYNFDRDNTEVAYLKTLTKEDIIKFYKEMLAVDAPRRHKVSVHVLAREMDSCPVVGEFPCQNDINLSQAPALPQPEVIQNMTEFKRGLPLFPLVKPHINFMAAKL

[13] = HEK cell viability loss – luminescence, cytotoxicity control for IDE inhibitor project (AID 449730; in the data active = inhibition above about 22%;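 also: 0% = vehicle wells and 100% = reference cytotoxic drug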); details: HEK293 cytotoxicity, ATP luminescence; at 5.59 µM; stronger effect = higher value
[14] = target: (Lyso)-N-acylphosphatidylethanolamine lipase (Mus musculus) (UniProt Q8VD66); test: mouse ABHD4 hydrolase blockers, triplicate – biochemical, fluorescence polarization, confirmation (AID 720658;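 active = mean inhibition across replicates above the hit cutoff set in the primary screen, cut at about 30% in these data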;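 also: 0% = wild-type ABHD4 with DMSO and 100% = catalytically dead S159A mutant with DMSO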); details: purified mABHD4, FP-Rh probe fluorescence polarization; at 8.92 µM; stronger effect = higher value
Chain of (Lyso)-N-acylphosphatidylethanolamine lipase (Mus musculus) (Q8VD66 whole entry, looked up): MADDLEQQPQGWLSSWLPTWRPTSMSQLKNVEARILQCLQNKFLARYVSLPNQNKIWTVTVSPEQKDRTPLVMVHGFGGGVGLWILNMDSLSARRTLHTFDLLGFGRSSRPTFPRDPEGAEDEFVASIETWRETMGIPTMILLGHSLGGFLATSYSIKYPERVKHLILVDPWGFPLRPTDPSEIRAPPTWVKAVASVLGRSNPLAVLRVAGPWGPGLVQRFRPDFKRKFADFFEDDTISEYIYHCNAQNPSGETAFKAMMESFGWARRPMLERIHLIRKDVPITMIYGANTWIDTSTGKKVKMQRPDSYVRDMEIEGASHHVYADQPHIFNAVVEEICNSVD

[15] = tested on: transactivating tegument protein VP16 (Human herpesvirus 1); test: compounds suppressing VP16-driven luciferase signal – cell-based, luminescence, single concentration, counter-screen for SRC2 inhibitor project (AID 652007; in the data active = inhibition above about 36%); details: cell-based VP16 transactivation luciferase reporter, at 8.9 µM, stronger effect = higher value
[16] = target: Nuclear receptor coactivator 2 (Homo sapiens) (UniProt Q15596); test: inhibition of GAL4-SRC2 driven luciferase expression – cell-based, luminescence, HEK293, triplicate, confirmation (AID 652008;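 active = mean inhibition above 46.5%, the solvent-only control mean plus 3 SD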;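 also: 0% = DMSO-treated cells and 100% = Gossypol at 36 µM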); details: HEK293 GAL4-SRC2 luciferase reporter, at 8.9 µM, stronger effect = higher value
Chain of Nuclear receptor coactivator 2 (Homo sapiens) (Q15596 whole entry, looked up, the tested form may be a part): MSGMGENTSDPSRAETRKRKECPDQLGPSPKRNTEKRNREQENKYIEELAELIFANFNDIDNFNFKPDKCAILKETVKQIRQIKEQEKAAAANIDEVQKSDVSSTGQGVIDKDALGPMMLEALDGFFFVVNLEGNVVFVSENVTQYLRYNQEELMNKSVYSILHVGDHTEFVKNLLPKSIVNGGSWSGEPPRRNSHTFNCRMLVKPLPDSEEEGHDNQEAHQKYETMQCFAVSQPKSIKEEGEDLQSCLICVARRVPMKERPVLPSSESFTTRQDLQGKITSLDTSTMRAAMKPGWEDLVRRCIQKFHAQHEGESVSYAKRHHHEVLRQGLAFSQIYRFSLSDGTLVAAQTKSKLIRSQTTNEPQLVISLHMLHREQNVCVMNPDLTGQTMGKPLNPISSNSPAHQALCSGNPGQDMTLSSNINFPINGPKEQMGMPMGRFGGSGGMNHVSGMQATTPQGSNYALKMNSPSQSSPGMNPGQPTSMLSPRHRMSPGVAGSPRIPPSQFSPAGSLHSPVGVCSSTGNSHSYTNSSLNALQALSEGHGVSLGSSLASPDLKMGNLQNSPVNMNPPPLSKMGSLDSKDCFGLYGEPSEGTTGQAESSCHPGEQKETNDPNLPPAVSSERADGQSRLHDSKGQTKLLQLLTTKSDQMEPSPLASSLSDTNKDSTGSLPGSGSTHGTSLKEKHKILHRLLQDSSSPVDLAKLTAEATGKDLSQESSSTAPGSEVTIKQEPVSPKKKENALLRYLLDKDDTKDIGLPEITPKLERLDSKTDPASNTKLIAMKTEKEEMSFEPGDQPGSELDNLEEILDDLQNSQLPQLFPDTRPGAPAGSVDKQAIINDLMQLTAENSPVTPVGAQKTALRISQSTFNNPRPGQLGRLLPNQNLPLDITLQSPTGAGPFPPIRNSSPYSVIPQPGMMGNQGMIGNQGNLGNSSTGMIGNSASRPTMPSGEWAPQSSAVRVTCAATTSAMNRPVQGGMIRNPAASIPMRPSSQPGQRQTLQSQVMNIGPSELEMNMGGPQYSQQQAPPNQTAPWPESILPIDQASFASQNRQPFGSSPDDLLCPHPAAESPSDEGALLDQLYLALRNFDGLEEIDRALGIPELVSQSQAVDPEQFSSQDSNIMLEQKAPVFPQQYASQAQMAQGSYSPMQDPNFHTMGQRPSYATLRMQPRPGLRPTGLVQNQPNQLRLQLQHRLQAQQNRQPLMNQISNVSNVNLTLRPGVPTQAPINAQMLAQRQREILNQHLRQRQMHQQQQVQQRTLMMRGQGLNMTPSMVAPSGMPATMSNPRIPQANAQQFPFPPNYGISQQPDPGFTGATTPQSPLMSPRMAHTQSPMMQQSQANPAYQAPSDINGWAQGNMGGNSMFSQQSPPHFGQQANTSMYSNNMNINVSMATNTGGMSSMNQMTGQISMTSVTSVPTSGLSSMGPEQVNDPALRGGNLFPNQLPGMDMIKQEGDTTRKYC

[17] = target: Serine protease HTRA1 (Homo sapiens) (UniProt Q92743); test: confirming inhibition of human HTRA1 – biochemical, fluorescence polarization, confirmation (AID 540248;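 active = mean inhibition over three repeats above a set limit taken from the earlier primary screen, cut at about 37% in these data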;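 also: 0% = HTRA1 with DMSO and 100% = wells lacking HTRA1; inhibitors block probe binding so polarization drops and inhibition rises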); details: recombinant HTRA1, FP-rhodamine activity-based probe, at 5.96 µM, stronger effect = higher value

CCCCn1c(NS(=O)(=O)c2ccccc2)c(S(=O)(=O)c2ccc(C)cc2)c2nc3ccccc3nc21
inhibition [1]: 11.6%
inhibition [2]: 15.2%
inhibition [3]: 19.7%
inhibition [4]: 24.9%
inhibition [5]: -6.99%

O=C(c1[nH]ncc1-c1ccc(Cl)cc1)C1CO1 (stereo not given)
inhibition [6]: 79.6% (active)
inhibition [7]: 57.3% (active)
inhibition [8]: 7.58% (active)
inhibition [9]: 34.3% (active)

O=C(CCl)Nc1cccc(CP(=O)(c2ccccc2)c2ccccc2)c1
inhibition [6]: 90.4% (active)

COC(=O)CCCC1=CC2=C(c3ccccc3)C(=O)C(C)(OC(=O)C3CCCC3)C(=O)C2=CN1c1ccc(OC)cc1 (stereo not given)
inhibition [6]: 16.9%

CCOc1c(Br)cc(/C=C2\C(=O)N(CCC#N)N=C2C)cc1OC
inhibition [6]: 3.85%
inhibition [10]: -1.18%

O=C(CCl)NNc1cccc(Cl)n1
inhibition [6]: 50% (active)

O=c1cc(CCl)nc2scc(-c3ccccc3)n12
inhibition [6]: 96.3% (active)

CCCc1nc2ccccc2c(=O)n1/N=C/c1ccc(O)c(O)c1
inhibition [6]: 3.52%

COc1ccc(C(C(=O)NC2CCCCC2)N(C(=O)CCl)c2ccccc2Cl)cc1 (stereo not given)
inhibition [6]: 45% (active)

Cc1[nH][nH]c(=O)c1C(c1ccc(-c2ccc(Cl)cc2)o1)c1c(C)[nH][nH]c1=O
inhibition [6]: 22.6%
inhibition [10]: 2.58%

O=C1Nc2c(Br)cc(Br)cc2C1(O)N1CCOCC1 (stereo not given)
inhibition [6]: 25.2%
inhibition [11]: 8.59%

COc1ccc(-c2csc(Nc3ccc(O)cc3)n2)cc1
inhibition [6]: 7.69%

COC(=O)c1ccc(CSc2nncn2N)cc1
inhibition [6]: 1.78%

c1coc(-c2nc3nc4ccccc4n3nc2-c2ccco2)c1
inhibition [6]: 16.5%

O=C(c1cccnc1)N(c1cc2sc(=O)oc2c2ccccc12)S(=O)(=O)c1ccccc1
inhibition [6]: 6.84%
inhibition [12]: 3.36%
inhibition [13]: 10.9%
inhibition [14]: 17.6%

COc1ccc(S(=O)(=O)N2CCOCC2)cc1NC(=O)CSc1ncnc2ccccc12
inhibition [6]: 15.2%
inhibition [10]: 0.87%

CCOC(=O)c1c(NC(=O)c2ccc(S(=O)(=O)N(C)CC3CCCO3)cc2)sc2c1CC(C)(C)NC2(C)C (stereo not given)
inhibition [6]: 4.04%

Cc1ccc(C(=O)N/N=C/c2sc(=O)n(Cc3cccc(C(=O)O)c3)c2Cl)cc1
inhibition [6]: 48.3% (active)

C[n+]1ccccc1C1CCCC/C1=N\Nc1ccc([N+](=O)[O-])cc1[N+](=O)[O-] (stereo not given)
inhibition [6]: 6.21%

O=C(Cn1c(-c2ccccn2)nc2ccccc21)NCCN1CCOCC1
inhibition [6]: 6.3%

COCCN1C=C2C(=O)C(C)(OC(=O)C3CCCC3)C(=O)C=C2C=C1c1ccsc1 (stereo not given)
inhibition [6]: 7.54%
inhibition [10]: -1.24%

CC1=CC(C)(C)Nc2ccc(OC(=O)CN3C(=O)C4CCCCC4C3=O)cc21 (stereo not given)
inhibition [6]: 1.06%
inhibition [12]: 29.8% (active)
inhibition [13]: 75% (active)
inhibition [15]: -22.9%
inhibition [16]: 27.4%

O=[N+]([O-])c1ccc(C=Nc2ccc(Cl)cc2Cl)s1
inhibition [6]: 11.6%

C=CCNC(=O)c1ccccc1SCc1c(C)noc1C
inhibition [6]: 3.92%

COC(=O)CCCC1=CC2=CC(=O)C(C)(OC(=O)c3cccs3)C(=O)C2=CN1CC1CC1 (stereo not given)
inhibition [6]: 30.3%
inhibition [10]: 1.6%

COC1=C(N2CCOCC2)C(=O)c2ccccc2C1=O
inhibition [6]: 28.9%

COc1ccccc1CCCNC(=O)C1CCC(=O)N(CCN2CCOCC2)C1 (stereo not given)
inhibition [6]: 5.53%

CC/C(=N/Nc1ccccc1)c1cnnc(SC)n1
inhibition [6]: 9.56%

O=C(Cc1cc(=O)[nH][nH]1)N/N=C/c1ccccc1[N+](=O)[O-]
inhibition [6]: 5.98%

Oc1ccc(CNc2ccccc2O)cc1
inhibition [6]: 21.7%
inhibition [17]: 29%
inhibition [14]: 37.2% (active)

CC(=O)N(C1=C(Cl)C(=O)c2ccccc2C1=O)c1ccc(C(=O)O)cc1
inhibition [6]: 77.8% (active)
inhibition [12]: 164% (active)
inhibition [13]: 14.1%
inhibition [11]: 25.6% (active)

Oc1c(C=Nc2cccc3nsnc23)ccc2ccccc12
inhibition [6]: 69.9% (active)
inhibition [10]: -54.5%

CC(C)CC[n+]1ccn(C2=C([O-])c3ccccc3C(=O)/C2=N\S(=O)(=O)c2ccccc2)c1
inhibition [6]: 68.2% (active)

COc1ccc2c(c1)OC(O)(C(F)(F)C(F)F)CC2=O (stereo not given)
inhibition [6]: 5.88%
